From paper PMC4336329 (PLoS ONE, 2015)
About 14,000 (4.5%) of roughly 310,000 compounds showed an effect of 50% or more. Effects have a minus sign here. For the sample, strong results were picked, then their nearest neighbours and some compounds at random.
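Note: peak tail current of the secondary pulse compared with the same well before compound.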

These molecules were tested against human ether-à-go-go-related gene (hERG) potassium channel (human, UniProt Q12809) (assay: primary screen, population patch clamp on CHO cells stably expressing hERG; higher = less effect of the substance).
human ether-à-go-go-related gene (hERG) potassium channel, sequence (Q12809 whole entry, looked up): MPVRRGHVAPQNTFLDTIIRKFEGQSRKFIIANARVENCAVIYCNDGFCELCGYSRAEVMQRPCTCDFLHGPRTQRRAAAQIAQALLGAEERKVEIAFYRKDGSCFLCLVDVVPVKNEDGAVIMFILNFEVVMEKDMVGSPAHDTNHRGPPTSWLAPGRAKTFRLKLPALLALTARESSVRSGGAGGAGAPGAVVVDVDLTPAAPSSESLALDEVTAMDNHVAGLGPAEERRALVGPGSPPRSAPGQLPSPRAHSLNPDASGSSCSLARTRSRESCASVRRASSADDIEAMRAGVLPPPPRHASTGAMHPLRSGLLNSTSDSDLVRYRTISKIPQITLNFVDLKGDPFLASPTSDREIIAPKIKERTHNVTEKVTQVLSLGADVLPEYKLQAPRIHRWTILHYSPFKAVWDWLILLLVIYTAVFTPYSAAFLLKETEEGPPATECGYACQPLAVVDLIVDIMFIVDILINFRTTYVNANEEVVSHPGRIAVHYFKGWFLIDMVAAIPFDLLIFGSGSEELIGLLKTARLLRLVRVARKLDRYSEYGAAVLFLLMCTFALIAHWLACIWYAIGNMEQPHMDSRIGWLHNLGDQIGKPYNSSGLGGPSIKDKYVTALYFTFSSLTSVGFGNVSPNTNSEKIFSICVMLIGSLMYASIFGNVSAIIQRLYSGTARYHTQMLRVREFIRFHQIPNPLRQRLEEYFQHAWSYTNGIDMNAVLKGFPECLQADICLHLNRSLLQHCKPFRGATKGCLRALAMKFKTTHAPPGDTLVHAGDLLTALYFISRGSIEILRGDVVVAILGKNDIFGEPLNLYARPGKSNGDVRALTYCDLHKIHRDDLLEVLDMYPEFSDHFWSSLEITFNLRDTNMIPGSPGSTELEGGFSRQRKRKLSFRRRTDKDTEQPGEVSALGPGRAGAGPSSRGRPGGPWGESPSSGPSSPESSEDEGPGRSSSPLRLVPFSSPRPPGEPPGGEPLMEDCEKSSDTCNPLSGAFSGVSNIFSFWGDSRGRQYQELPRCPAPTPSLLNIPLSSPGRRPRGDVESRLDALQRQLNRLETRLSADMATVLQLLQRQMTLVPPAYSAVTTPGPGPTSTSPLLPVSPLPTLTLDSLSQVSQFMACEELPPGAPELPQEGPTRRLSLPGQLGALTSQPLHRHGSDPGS
In the case of O=C(CCCn1c(=S)[nH]c2ccsc2c1=O)Nc1ccc2c(c1)OCO2, the “hERG current change (%, negative = inhibition) at 10uM” value is reported as 17.2%.
CCOC(=O)C1CCN(C(=O)COc2cc(C)c(Br)c(C)c2)CC1 was tested, and the “hERG current change (%, negative = inhibition) at 10uM” value was -43.2%.
For CCn1cc(C(=O)NCCCN2CCN(C)CC2)c(=O)c2cc(S(=O)(=O)N3CCc4ccccc4C3)ccc21, the “hERG current change (%, negative = inhibition) at 10uM” value was -20.4%.
In the case of O=C(Nc1c(F)cc(F)cc1Br)c1cccnc1, the “hERG current change (%, negative = inhibition) at 10uM” value is reported as 8.61%.
c1ccc2c(Nc3ccc(N4CCOCC4)cc3)nc(N3CCOCC3)nc2c1 was tested, and the “hERG current change (%, negative = inhibition) at 10uM” value was -48.5%.
O=S(=O)(N/N=C\c1cn(-c2ccccc2)nc1-c1ccccc1)c1ccccc1 was tested, and the “hERG current change (%, negative = inhibition) at 10uM” value was 5.42%.
COc1cccc(S(=O)(=O)N2CCN(c3ccccc3F)CC2)c1 was tested, and the “hERG current change (%, negative = inhibition) at 10uM” value was -6.35%.
With CC(=O)Nc1ccc(N2CCN(c3ccc(F)cc3)CC2)cc1 the “hERG current change (%, negative = inhibition) at 10uM” value was 18.4%.
With CCC(CC)C(=O)Nc1cc(C)cc(C)c1 the “hERG current change (%, negative = inhibition) at 10uM” value was 0.735%.
In the case of Cc1ccc2sc(N(CCCN(C)C)C(=O)c3ccc(S(=O)(=O)N4CCCCCC4)cc3)nc2c1C.Cl, the “hERG current change (%, negative = inhibition) at 10uM” value is reported as -23.4%.
CCOC(=O)N1CCN(C(=O)c2cc3c(=O)n4cccc(C)c4nc3s2)CC1 was tested, and the “hERG current change (%, negative = inhibition) at 10uM” value was -9.84%.
In the case of COc1ccc(C2/C(=C(/O)c3ccc(Br)cc3)C(=O)C(=O)N2C)cc1 (centres unmarked), the “hERG current change (%, negative = inhibition) at 10uM” value is reported as -12.7%.
For CC(C)Cn1c(N2CCN(C(=O)c3cccs3)CC2)nc2ccccc21, the “hERG current change (%, negative = inhibition) at 10uM” value was -73.6%.
O=c1c2[nH]c3ccc(F)cc3c2ncn1CCCN1CCOCC1 was tested, and the “hERG current change (%, negative = inhibition) at 10uM” value was -31.3%.
For Fc1ccc(-[n+]2nc(Nc3ccccc3)sc2-c2c3ccccc3cc3ccccc23)cc1.[Cl-], the “hERG current change (%, negative = inhibition) at 10uM” value was 18.2%.
With Cc1ccc2c(c1)C1CN(C)CCC1N2C(=O)CCCN1C(=O)c2cccc3cccc(c23)C1=O (centres unmarked) the “hERG current change (%, negative = inhibition) at 10uM” value was -57.4%.
O=C(N/C(=C\c1cccs1)C(=O)N1CCOCC1)c1ccco1 was tested, and the “hERG current change (%, negative = inhibition) at 10uM” value was 0.17%.
For CC1(C)Oc2ccc3ccc(=O)oc3c2C(/C=N/O)=C1Cl, the “hERG current change (%, negative = inhibition) at 10uM” value was 14.7%.
In the case of Cc1nc(-c2ccccc2)nn1-c1ccc([N+](=O)[O-])cc1, the “hERG current change (%, negative = inhibition) at 10uM” value is reported as -26.2%.
For Cn1c(SCCCC(=O)c2ccccc2)nnc1-c1ccncc1, the “hERG current change (%, negative = inhibition) at 10uM” value was -42.9%.
In the case of O=P1(NCCCn2cc[n+](Cc3nc4ccccc4[nH]3)c2)C=C(c2ccccc2)OC(c2ccccc2)=C1.[Cl-], the “hERG current change (%, negative = inhibition) at 10uM” value is reported as -63%.
COCC(C)NCc1cccc2ccccc12.O=C(O)C(=O)O (centres unmarked) was tested, and the “hERG current change (%, negative = inhibition) at 10uM” value was -0.173%.
Cc1nc2c3cc(F)ccc3n(Cc3ccc(F)cc3)c2s1 was tested, and the “hERG current change (%, negative = inhibition) at 10uM” value was 13.8%.
With CSCCCNC(=S)Nc1cccc(S(=O)(=O)NC2=NCCC2)c1 the “hERG current change (%, negative = inhibition) at 10uM” value was 32.8%.
For COc1ccccc1CC(=O)Nc1cccc(F)c1, the “hERG current change (%, negative = inhibition) at 10uM” value was 12.2%.
With CN(C(=O)C1CCC(=O)N(CCc2ccc(Cl)cc2)C1)C1CCOCC1 (centres unmarked) the “hERG current change (%, negative = inhibition) at 10uM” value was 10.7%.
In the case of Cc1ccc(C)c(OCC(O)CNC2CCCC2)c1.Cl (centres unmarked), the “hERG current change (%, negative = inhibition) at 10uM” value is reported as 8.8%.
For COc1ccc(C(c2nnnn2Cc2ccc(F)cc2)N2CCN(c3ccc(OC)cc3)CC2)cc1 (centres unmarked), the “hERG current change (%, negative = inhibition) at 10uM” value was -7.57%.
For O=C1CSc2ccc(C(=O)Nc3cccc(S(=O)(=O)Nc4ccc(Br)cc4)c3)cc2N1, the “hERG current change (%, negative = inhibition) at 10uM” value was 15%.
For COCCn1c(SCC(=O)N2CCOCC2)nc2ccccc2c1=O, the “hERG current change (%, negative = inhibition) at 10uM” value was -22.3%.
CCOc1ccccc1N1CCN(C(=O)CNC(=O)c2ccc(OC)c(OC)c2)CC1 was tested, and the “hERG current change (%, negative = inhibition) at 10uM” value was 11.9%.
For CCCn1c(N2CCN(Cc3ccc(Cl)cc3)CC2)nc2ccccc21.Cl, the “hERG current change (%, negative = inhibition) at 10uM” value was -69.8%.
For Cn1ncnc1SCc1cn2cccnc2n1, the “hERG current change (%, negative = inhibition) at 10uM” value was 14.2%.
With COc1ccc(NC(=O)C(F)(F)F)cc1OC the “hERG current change (%, negative = inhibition) at 10uM” value was 15.1%.
In the case of COCCn1nnnc1C(c1ccccc1OC)N1CCN(c2ccccc2)CC1.Cl (centres unmarked), the “hERG current change (%, negative = inhibition) at 10uM” value is reported as -4.6%.
O=C(C[n+]1cccc(C(=O)Nc2ccccc2)c1)c1ccc([N+](=O)[O-])cc1.[Br-] was tested, and the “hERG current change (%, negative = inhibition) at 10uM” value was -73.1%.
With O=C1c2ccccc2C(=O)c2c1cccc2N1CCN(C/C=C/c2ccccc2)CC1 the “hERG current change (%, negative = inhibition) at 10uM” value was -7.23%.
O=c1[nH]c(=O)n(-c2ccc(F)cc2)c(O)c1/C=C1\C=Nc2ccccc21 was tested, and the “hERG current change (%, negative = inhibition) at 10uM” value was 6.63%.
For Cc1cc(C[n+]2cc(Cl)ccc2N)c2ncccc2c1.[Br-], the “hERG current change (%, negative = inhibition) at 10uM” value was -48.1%.
CCOC(=O)C1(Cc2cccc(Cl)c2)CCCN(C(=O)c2cnn(CC)c2)C1 (centres unmarked) was tested, and the “hERG current change (%, negative = inhibition) at 10uM” value was -6.39%.
CCOc1ccccc1NC(=O)C(NCCN(C)C)c1ccccc1.O=C(O)C(=O)O (centres unmarked) was tested, and the “hERG current change (%, negative = inhibition) at 10uM” value was -76.4%.
In the case of OCc1ccccc1CN1CCCCCC1, the “hERG current change (%, negative = inhibition) at 10uM” value is reported as -9.62%.
For O=c1c2[nH]c3ccccc3c2ncn1CCN1CCCCC1, the “hERG current change (%, negative = inhibition) at 10uM” value was -45.6%.
For CCOc1ccc(C(C(=O)NC2CCCC2)N(C(=O)c2snc(C(N)=O)c2N)C2CCCC2)cc1 (centres unmarked), the “hERG current change (%, negative = inhibition) at 10uM” value was -51.1%.
Cc1ccc(N2C(=O)C3C4CC(=O)C(c5ccccc54)C3C2=O)cc1 (centres unmarked) was tested, and the “hERG current change (%, negative = inhibition) at 10uM” value was 2.69%.
With O=c1[nH]nc(-c2ccc(NCCCO)c([N+](=O)[O-])c2)c2ccccc12 the “hERG current change (%, negative = inhibition) at 10uM” value was -9.98%.
In the case of COc1cc(N2Cc3ccccc3C2)ccc1C=O, the “hERG current change (%, negative = inhibition) at 10uM” value is reported as -3.61%.
With COc1cc2c(cc1OC)CN(CC(=O)Nc1ccc(C#N)cc1)CC2 the “hERG current change (%, negative = inhibition) at 10uM” value was -63.1%.
With COc1ccc(C(=O)N/C(=C\c2ccco2)C(=O)NCc2ccco2)cc1 the “hERG current change (%, negative = inhibition) at 10uM” value was -19.7%.
For CCOC(=O)c1c(C)n(C)c2ccc(O)c(CN(C)C)c12.O=C(O)C(=O)O, the “hERG current change (%, negative = inhibition) at 10uM” value was -6.82%.
In the case of Cc1ccc(-n2cc(-c3ccc([N+](=O)[O-])cc3)[nH]c2=S)c(C)c1, the “hERG current change (%, negative = inhibition) at 10uM” value is reported as -51.3%.
For COc1ccc(-n2cc(CNC3CCC(O)CC3)c(-c3cccc(F)c3)n2)cc1 (centres unmarked), the “hERG current change (%, negative = inhibition) at 10uM” value was -45.3%.
For CC(O)c1nc2ccccc2n1Cc1ccc([N+](=O)[O-])cc1 (centres unmarked), the “hERG current change (%, negative = inhibition) at 10uM” value was -73.4%.
For O=C(c1ccc(N2CCCS2(=O)=O)cc1)N1CCN(c2ccc(F)cc2)CC1, the “hERG current change (%, negative = inhibition) at 10uM” value was -28.9%.
CC(C)=CC(=O)N1CC[C@@H](N2CCN(c3ccccc3F)CC2)[C@H](O)C1 was tested, and the “hERG current change (%, negative = inhibition) at 10uM” value was 1.23%.
For C=C(C)C(=O)N1CC2(CC(c3cccc(NC(=O)COc4ccc(Cl)cc4)c3)=NO2)C[C@@H]1C(N)=O (some centres unmarked), the “hERG current change (%, negative = inhibition) at 10uM” value was -15.3%.
